Among the data in the supplement of paper PMC13380429 are morphology score and SARS-CoV-2 infection rate values, retold here.

SMILES strings stand for the structures. Where a name gives a salt, the structure may show the parent alone.

Assay [1] has as its system Vero E6 infected with SARS-CoV-2. The assay is described as follows: morphology score (similarity to uninfected cells); higher = more like uninfected cells. To be noted: 24 h.
The test system is the same in assay [2]. The assay is described as follows: SARS-CoV-2 infection rate relative to infected DMSO; higher = more infection, active = 60 or less. To be noted: 24 h.

Molecule `Clc1ccc([C@]23CNC[C@H]2C3)cc1Cl` [amitifadine] (10 µM) had a morphology score in assay [1] of 0.0575. Also, in assay [2], the SARS-CoV-2 infection rate is 110% (inactive).

In assay [1], `C=C1CC[C@@H]2[C@](C)(CO)[C@H](O)CC[C@@]2(C)[C@@H]1C/C=C1/C(=O)OC[C@H]1O` [andrographolide] (0.833333 µM) registered a morphology score of 0.123. For the same molecule, the SARS-CoV-2 infection rate in assay [2] is 106% (inactive).

As to `CC(=O)c1c(C)c2cnc(Nc3ccc(N4CCNCC4)cn3)nc2n(C2CCCC2)c1=O` [palbociclib] (10 µM), the morphology score in assay [1] stood at 0.0925. Besides, the SARS-CoV-2 infection rate in assay [2] is 108% (inactive).

The molecule `CC1=C(CC(=O)O)c2cc(F)ccc2/C1=C\c1ccc(S(C)(=O)=O)cc1` [exisulind] (10 µM) had a morphology score in assay [1] of 0.0955. In addition, in assay [2], the SARS-CoV-2 infection rate was 109% (inactive).

In the case of `C[C@H](CCC(=O)O)[C@H]1CC[C@H]2[C@@H]3CC[C@@H]4C[C@H](O)CC[C@]4(C)[C@H]3C[C@H](O)[C@]12C` [deoxycholic-acid] (10 µM), the morphology score in assay [1] came out at 0.0921. Besides, in assay [2], the SARS-CoV-2 infection rate was 104% (inactive).

The molecule `CSc1nc2ccc3nc(NC(=O)C(c4ccccc4)c4ccccc4)sc3c2s1` (10 µM) returned a morphology score in assay [1] of 0.0833. Also, the SARS-CoV-2 infection rate in assay [2] was 94.5% (inactive).

On to `NC(=O)c1ncn([C@@H]2O[C@H](CO)[C@@H](O)[C@H]2O)n1` [ribavirin] (10 µM), for which the morphology score in assay [1] was found to be 0.0157. For the same molecule, the SARS-CoV-2 infection rate in assay [2] is 97.5% (inactive).

In assay [1], `O=C(O)Cn1c2c(c3cc(F)ccc31)CN(C(=O)c1cccc3ccccc13)CC2` [setipiprant] (10 µM) registered a morphology score of -0.161. Also, the SARS-CoV-2 infection rate in assay [2] was 108% (inactive).

As for `Cc1ccc(-n2nc(C(C)(C)C)cc2NC(=O)NCc2cc(F)ccc2Oc2ccc3c(cnn3CCO)c2)cc1` [pexmetinib] (0.833333 µM), the morphology score in assay [1] stood at 0.226. The SARS-CoV-2 infection rate in assay [2] is 105% (inactive).

On to `Cc1cnc(Nc2ccc(N3CCN(C)CC3)cc2)nc1Nc1cccc(S(=O)(=O)NC(C)(C)C)c1` (0.833333 µM), for which the morphology score in assay [1] turned out to be 0.106. Also, the SARS-CoV-2 infection rate in assay [2] was 122% (inactive).

Molecule `C[C@@H](NC(=O)[C@@H](N)Cc1ccc(O)cc1)C(=O)NCC(=O)N(C)[C@@H](Cc1ccccc1)C(=O)N[C@H](CO)CC[S+](C)[O-]` (stereo not given in full) (10 µM) displayed a morphology score in assay [1] of 0.111. Besides, in assay [2], the SARS-CoV-2 infection rate was 112% (inactive).

Consider `CN1CCOC(c2ccccc2)c2ccccc2C1` (stereo not given) [nefopam] (10 µM), for which the morphology score in assay [1] was determined as 0.0314. The SARS-CoV-2 infection rate in assay [2] was 108% (inactive).

Regarding `C[C@]12CC[C@H](O)CC1=CC[C@@H]1[C@@H]2CC[C@]2(C)C(c3cccnc3)=CC[C@@H]12` [Abiraterone (CB-7598)] (10 µM), the morphology score in assay [1] is -0.0295. The SARS-CoV-2 infection rate in assay [2] is 115% (inactive).

In turn, `CC(C(=O)O)c1cccc(C(=O)c2ccccc2)c1` (stereo not given) [ketoprofen] (10 µM) showed a morphology score in assay [1] of 0.173. The SARS-CoV-2 infection rate in assay [2] was 102% (inactive).

In assay [1], `CC(COc1ccccc1)N(CCCl)Cc1ccccc1` (stereo not given) [phenoxybenzamine] (10 µM) had a morphology score of 0.146. In assay [2], the SARS-CoV-2 infection rate is 106% (inactive).

Molecule `CCn1c(-c2nonc2N)nc2cncc(CNC3CCNCC3)c21` (10 µM) came in with a morphology score in assay [1] of 0.371. Besides, the SARS-CoV-2 infection rate in assay [2] is 106% (inactive).

`N[C@@H](C(=O)O)c1nn[nH]n1` (racemic) [tetrazol-5-yl-glycine-(RS)] (10 µM): the morphology score in assay [1] was 0.03. Moreover, the SARS-CoV-2 infection rate in assay [2] is 98% (inactive).

In assay [1], `O=C(O)c1cc2occc2[nH]1` (10 µM) returned a morphology score of -0.103. The SARS-CoV-2 infection rate in assay [2] is 109% (inactive).

The molecule `CCN(CCO)CCCOc1ccc2c(Nc3cc(CC(=O)Nc4cccc(F)c4)[nH]n3)ncnc2c1` [barasertib-HQPA] (10 µM) registered a morphology score in assay [1] of 0.0875. For the same molecule, the SARS-CoV-2 infection rate in assay [2] is 112% (inactive).

As for `Nc1nc(=O)n([C@H]2C[C@H](O)[C@@H](CO)O2)cc1Cl` [cytochlor] (10 µM), in assay [1], the morphology score was found to be 0.156. Moreover, the SARS-CoV-2 infection rate in assay [2] is 102% (inactive).

On to `CC(C)(CC(=O)N1CCCC1)NCC(=O)N1C[C@@H](F)C[C@H]1C#N` (10 µM), for which the morphology score in assay [1] amounted to 0.0148. Also, the SARS-CoV-2 infection rate in assay [2] is 102% (inactive).

The molecule `CCN[C@@H](C)Cc1cccc(C(F)(F)F)c1` [dexfenfluramine] (10 µM) displayed a morphology score in assay [1] of -0.224. Moreover, the SARS-CoV-2 infection rate in assay [2] is 112% (inactive).

Turning to `COc1ccc(COc2ccc(Cc3cnc(N)nc3N)cc2OC)cc1` (10 µM), the morphology score in assay [1] is -0.072. Further, in assay [2], the SARS-CoV-2 infection rate is 112% (inactive).

In the case of `CC[C@@H](c1cccc(O)c1)[C@@H](C)CN(C)C` [Tapentadol (hydrochloride)] (10 µM), in assay [1], the morphology score came out at 0.0731. In addition, in assay [2], the SARS-CoV-2 infection rate is 108% (inactive).

`Cc1ccccc1C(=O)Nc1ccc(C(=O)N2CCCC(O)c3cc(Cl)ccc32)c(C)c1` (stereo not given) [tolvaptan] (10 µM) yielded a morphology score in assay [1] of 0.0857. Also, in assay [2], the SARS-CoV-2 infection rate was 120% (inactive).

Take `CC(=O)NS(=O)(=O)c1ccc(N)cc1` [sulfacetamide] (10 µM): the morphology score in assay [1] was 0.147. Besides, the SARS-CoV-2 infection rate in assay [2] was 100% (inactive).

The molecule `C#CCOC(=O)C1=CCCN(C)C1` [arecaidine-propargyl-ester] (10 µM) displayed a morphology score in assay [1] of 0.0331. The SARS-CoV-2 infection rate in assay [2] was 93.5% (inactive).

As for `CC12CCC(C(Br)C1=O)C2(C)C` (stereo not given) [3-bromocamphor] (10 µM), the morphology score in assay [1] was -0.0927. For the same molecule, the SARS-CoV-2 infection rate in assay [2] is 106% (inactive).

Turning to `CC(=O)N[C@H]1[C@@H](O)[C@H](O)[C@@H](CO)O[C@@H]1O` [N-acetylmannosamine] (10 µM), the morphology score in assay [1] amounted to 0.18. For the same molecule, the SARS-CoV-2 infection rate in assay [2] is 100% (inactive).

`O=C(NNc1ccccc1)c1ccncc1` [plurisin-1] (10 µM): in assay [1], the morphology score is -0.14. Besides, in assay [2], the SARS-CoV-2 infection rate was 108% (inactive).
